Results on 14 compounds are retold here after PubChem BioAssay (NCI).

About 83,000 compounds went through this panel and 20% of them were active in at least one assay; those are over-represented in the sample as a whole.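 Growth was measured after 48 h exposure to one concentration of compound in 96-well plates. Values under 10 count as active.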 Values without a mark were called inactive. The source made the active and inactive calls.

The subject of this assay is MDA-MB-468 breast. Nature of the assay: NCI-60 one-dose screen, 48 h (100 = growth as untreated, 0 = no growth, -100 = all killed). The following applies: 10 µM unless noted.
Consider `C[C@]12CC[C@@H]3c4ccc(OCC(=O)O)cc4CC[C@H]3[C@@H]1CCC2=O`, for which the growth is 113%.

For the compound `OC1CCN(CCCOc2c3ccccc3nc3c2oc2ccc(Cl)cc23)CC1`, the growth was -8.36% (active).

Turning to `CN1CCN(CC#CCOC(=O)CNC(=O)[C@]23CCC(C)(C)C[C@H]2C2=CC[C@@H]4[C@@]5(C)CC[C@H](O)C(C)(C)[C@@H]5CC[C@@]4(C)[C@]2(C)CC3)CC1`, the growth was 97.5%.

In the case of `Cn1cc(-c2csc(-c3cn(C)c4ncccc34)n2)c2cccnc21`, the growth is -10.8% (active).

With `CC1=CC(C)(C)Nc2ccc(Cc3ccc4c(c3)C(C)=CC(C)(C)N4)cc21`, the growth is -12.4% (active).

On to `COc1cc(-c2nn(C(C)(C)C)cc2-c2ccnc(NCCCNS(=O)(=O)c3ccccc3)n2)ccc1Cl`, for which the growth was 67.3%.

Turning to `COc1ccc(/C=N/NC(=O)c2cccc3cc[nH]c23)cc1O`, the growth was 11.3%.

Take `COc1ccc(-c2nn(-c3cccc(Cl)c3)cc2-c2cc(-c3cccs3)[nH]c(=S)n2)cc1`: the growth is 67.8%.

For `COc1cc(-c2csc(NC(=O)Nc3ccc(Cl)c(C(F)(F)F)c3)n2)cc(OC)c1OC`, the growth is -12.7% (active).

Regarding `COc1cc2cc(OC(C)=O)c3cc4c(cc3c2c(OC)c1OC)OCO4`, the growth is 96.4%.

Regarding `O=C(c1ccccc1)c1ccc(O)c2ncccc12`, the growth is 25.6%.

`C=C[C@@H]1C[C@@H]2Cc3ccccc3N1O2`: the growth is 97.8%.

For `CCNc1nc(O)c(/C=C2\C=Nc3ncccc32)s1`, the growth was -34.7% (active).

As to `Cc1nc2cc(Nc3nc(Cl)nc(Nc4ccc(F)cc4)n3)ccc2n1Cc1ccccc1`, the growth was 76.2%.
